MITF inh: human MITF inhibition, primary screen; O75030; AlphaScreen MITF homodimerization, bead proximity signal; inhibition, % at 2.6 µM; 0.91% of 650,000 active; in the data active = inhibition above about 50%;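 also: 0% = vehicle wells with protein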
GPR151 ag: activates the human receptor GPR151; Q8TDV0; PathHunter beta-arrestin GPR151 cells, luminescence; activation, % at 11.2 µM; 1% of 650,000 active; AID 1508602; in the data active = activation above about 4.9%;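 also: 0% = median of compound wells and 100% = cells with positive control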
Target sequence (Q8TDV0 whole entry, looked up): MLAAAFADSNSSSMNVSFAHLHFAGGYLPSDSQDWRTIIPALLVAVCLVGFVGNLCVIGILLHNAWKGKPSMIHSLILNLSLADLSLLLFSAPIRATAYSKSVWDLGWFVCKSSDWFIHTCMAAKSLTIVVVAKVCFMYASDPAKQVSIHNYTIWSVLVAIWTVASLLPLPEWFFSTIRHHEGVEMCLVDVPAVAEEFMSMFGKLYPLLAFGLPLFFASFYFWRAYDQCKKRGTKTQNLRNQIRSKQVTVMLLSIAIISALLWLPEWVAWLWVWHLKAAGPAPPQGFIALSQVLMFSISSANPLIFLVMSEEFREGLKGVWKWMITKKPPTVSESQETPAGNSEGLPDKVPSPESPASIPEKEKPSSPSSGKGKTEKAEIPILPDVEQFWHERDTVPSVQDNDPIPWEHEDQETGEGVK
TEAD-YAP inh: TEAD-YAP interaction inhibition; HEK-TIYL cells, TEAD-Gal4/YAP UAS-luciferase luminescence; inhibition, % at 9.12 µM; 1.4% of 640,000 active; AID 1259422; in the data active = inhibition above about 32%;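 also: 0% = median of test compound wells and 100% = reference inhibitor wells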
FBW7 activator: human FBW7 E3 ligase activation, primary screen; AlphaScreen FBW7–phospho-cyclin E peptide binding, activator screen; normalized activity (activation), % at 26.1 µM; 0.13% of 650,000 active; AID 1259310; in the data active = normalized activity above about 1.9%;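 also: purified mutant Fbw7 with reduced substrate affinity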
An asterisk follows results filed as active. Hits are enriched below; roughly 3.5% of the tested compounds scored in any of these assays.

SMILES	MITF inh	GPR151 ag	TEAD-YAP inh	FBW7 activator
CCC(CO)Nc1ccc2ncc(-c3cccc(NS(C)(=O)=O)c3)n2n1 (stereo unspecified)	-9	1	37*	0
CCCCN1C=CC(=C2C(=O)c3ccccc3C2=O)C=C1	18	-8	96*	1
O=C(NCC1CCCO1)c1ccc(CNc2nc(=S)[nH]c3ccccc23)cc1 (stereo unspecified)	9	1	5	0
CC[C@@H](Cn1nc(-c2cccs2)oc1=O)NC(=O)c1ccc2c(c1)n(C)c(=O)n2C	-15	-1	-8	0
O=C1C=C(Nc2ccc(Cl)cc2)CC(c2ccccc2)C1 (stereo unspecified)	12	0	33*	0
Fc1cc(-c2nc(Nc3cccc(CN4CCCC4)c3)ncc2F)cc(N2CCOCC2)c1	11	-1	93*	0
O=C(O)c1nn2c(C(F)(F)F)cc(-c3ccc(Br)cc3)nc2c1Cl	-6	-1	-5	0
O=C(O)/C=C\C(=O)Nc1ccc2cn[nH]c2c1	-5	0	47*	-1
CCCC1=C(C(=O)OCC)C(c2cc(OC)ccc2OC)n2c(s/c(=C/c3ccccc3)c2=O)=N1 (stereo unspecified)	16	-2	-19	0
Cc1ccc2c(c1)-c1onc(C(=O)Nc3ccc(F)cc3)c1CO2	-5	-1	-17	0
COC(=O)C1=C(N)Oc2cc(C)n(CC3CCCO3)c(=O)c2C1c1ccc(Cl)cc1 (stereo unspecified)	-21	-1	1	2.3*
CC(C)(C)c1nnc(N/N=C/c2ccccc2O)[nH]c1=O	96*	1	82*	0
O=C(Nc1ccc(-c2nc3cc(NC(=O)c4ccco4)ccc3o2)cc1)c1ccco1	10	1	-24	0
Cc1ccc(NC2OC(C)C(O)C(O)C2O)cc1C (stereo unspecified)	4	-2	11	2.5*
CCOC(=O)c1cc(S(=O)(=O)NC2CCCCCC2)cn1C	9	0	10	0
C=CC(=O)Nc1ccc(Br)cc1	6	-1	36*	0
N=C1/C(=C\c2coc3ccccc3c2=O)C(=O)N=C2SC(c3cccnc3)=NN12	6	0	14	0
Cc1nc(NCc2ccco2)c2c3c(sc2n1)CCCC3	4	0	-6	0
COC(=O)c1ccc(C(=O)OC)c(NC(=O)/C=C/c2ccc(OC)c(OC)c2)c1	1	-1	-3	0
CCOC(=O)/C(C#N)=C/Nc1ccc(F)cc1	-14	-1	-10	0
Cc1nc2sccn2c1-c1csc(Nc2ccc(Cl)cc2)n1	14	0	50*	0
CNC(=O)c1c(NC(=O)c2ccccc2OC)sc2c1CCCC2	-9	0	0	0
Cc1cc2nc3s/c(=C/c4ccc(N5CCN(C)CC5)c([N+](=O)[O-])c4)c(=O)n3c2cc1C	-6	-2	38*	0
Cc1ccc(C(=O)Nc2ccc(C(=O)N3CCCCC3)cc2)cc1	12	-2	-18	3.4*
CCOc1cc([N+](=O)[O-])cc(/C=N/NC(=O)COc2cccc(C)c2C)c1O	66*	0	-3	0
SMILES	MITF inh	GPR151 ag	TEAD-YAP inh	FBW7 activator
COCCNc1ccc2ncc(-c3cccc(C(N)=O)c3)n2n1	-4	-1	-3	0
Cc1cc(C)c(NS(=O)(=O)c2ccc3c4c2CC(=O)N4CC(C)S3)c(C)c1 (stereo unspecified)	-4	0	4	0
O=C(Nc1nc2ccc(F)cc2s1)c1cccc(Oc2ccccc2)c1	-3	-1	-11	0
COc1ccc(C2C(C(=O)N(C)CCc3ccccn3)c3ccccc3C(=O)N2Cc2ccc(F)cc2)cc1 (stereo unspecified)	-3	0	9	0
Cc1ccc(S(=O)(=O)N2CCCCC2CCNC(=O)C(=O)NCc2ccccc2)cc1 (stereo unspecified)	3	1	46*	0
COc1ccc(N/C=C/C(=O)c2ccccc2)cc1	3	-8	84*	0
CCCCNC(=O)COC(=O)c1c2ccccc2cc2ccccc12	-3	-2	-21	0
CN(C)C(=O)Cn1nc(-c2cc3c(s2)CCCC3)oc1=O	-13	0	-13	0
COc1ccc(-c2nc(NC3CCN(Cc4ccccc4)CC3)c3ncn(C(C)C)c3n2)cc1	10	-3	-3	0
CNC(=O)c1c(NC(=O)c2ccccc2)sc2c1CCC(C(C)(C)C)C2 (stereo unspecified)	9	0	-22	0
Cc1ncc(CO)c(/C=N/NC(=O)c2cc3c(s2)CCCC3)c1O	29	-1	40*	-1
O=C1CCCC2=C1C(c1cccs1)Nc1ccc(C(=O)c3ccccc3)cc1N2 (stereo unspecified)	-3	0	55*	0
CCOC(=O)c1c(C)[nH]c(C(=O)CSc2nccn2C)c1C	-6	-7	87*	0
COc1cccc(C=O)c1OS(=O)(=O)c1ccc(Cl)cc1	-5	1	11	0
CN(C)S(=O)(=O)N=C1C=CC(=NS(=O)(=O)N(C)C)C=C1	55*	0	4	0
Cc1ccccc1NC(=O)c1sc2nc3c(cc2c1N)C(=O)CCC3	2	2	39*	0
CC(=O)c1cccc(-c2nc(NCCc3ccc(O)cc3)c3ncn(-c4ccccc4)c3n2)c1	12	1	72*	0
O=c1oc2ccc(Cl)cc2cc1-c1nnc(-c2ccccc2)o1	-1	1	-4	0
CCOc1cc(C(Nc2cc(C)ccn2)c2ccc3cccnc3c2O)ccc1OCc1ccccc1 (stereo unspecified)	7	0	80*	0
CCn1c(SCc2cccnc2)nnc1-c1cc2ccccc2cc1O	-2	0	44*	0
CCOc1ccc2nc(N3CCCC3)sc2c1	3	-2	43*	0
Cc1ccc(N2C(=O)NC(=O)/C(=C\c3cccc(F)c3)C2=O)cc1C	-2	1	-5	0
COc1ccc(CCN(C)C2CCCN(Cc3ccoc3)C2)cc1OC (stereo unspecified)	11	0	11	0
N#C/C(=C/Nc1cccc(F)c1)c1nc(-c2ccc([N+](=O)[O-])cc2)cs1	4	1	-4	0
Nc1nc2cc3c(cc2cc1C(=O)Nc1ccccc1)OCO3	6	0	42*	0
OCCN1CCN(C(c2ccc(Cl)cc2)c2ccc3cccnc3c2O)CC1 (stereo unspecified)	21	0	74*	0
CSc1nnc(CSc2nc(C)cc(C)n2)n1-c1ccccc1	-1	2	-16	0
COc1c(O)ccc(/C=N/NC(=O)COc2c(C)ccc(C)c2C)c1[N+](=O)[O-]	7	0	54*	0
CCOc1ccc(S(=O)(=O)Nc2cc(OC)ccc2OC)cc1	14	-2	63*	1
C/C(=N\Nc1nc2ccccc2s1)c1ccc(F)cc1	2	1	34*	0
